Active and inactive are the calls of the source.
Legend:
[1] = small molecules captured by biotinylated probe aFSTL3 – biochemical, small-molecule microarray, fluorescence 635/667, stem cell growth factor project, primary screen (AID 1064); settings: higher = more signal;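 note: measures binding of the biotinylated anti-FSTL3 antibody to printed compounds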
[2] = binders from COS7 lysate, DM2A8 probe, primary screen, torsin A project, cell lysate, small-molecule microarray, fluorescence 635/667 (AID 1065); settings: higher = more signal, COS7 lysate expressing mutant human TOR1A
[3] = small molecules captured by biotinylated probe aFGF2 – biochemical, small-molecule microarray, fluorescence 635/667, stem cell growth factor project, primary screen (AID 1067); settings: higher = more signal;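 note: measures binding of biotinylated aFGF2 protein to printed compounds on slides; z-score merges feature fluorescence and signal-to-noise across triplicate slides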
[4] = small molecules captured by biotinylated probe aFGF10 – biochemical, small-molecule microarray, fluorescence 635/667, stem cell growth factor project, primary screen (AID 1071); settings: higher = more signal;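 note: score merges 667 nm spot intensity and signal to noise from triplicate slides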
[5] = biological target: Neurogenic locus notch homolog protein 2 (Homo sapiens) (UniProt Q04721); experiment: small molecules binding Notch2 protein – biochemical, small-molecule microarray, 635 nm fluorescence, stem cell growth factors, primary screen (AID 1073); settings: higher = more signal
[6] = biological target: Pro-neuregulin-1, membrane-bound isoform (Homo sapiens) (UniProt Q02297); experiment: small molecules binding neuregulin-1 protein – biochemical, small-molecule microarray, fluorescence 635/667, psychiatric disease protein project, primary screen (AID 1075); settings: NRG1 binding, 635 nm fluorescence, higher = more signal;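 note: score combines 667 nm spot fluorescence with signal to noise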
[7] = system: Neuregulin-1 EGF-like domain; experiment: small molecules binding NRG1 EGF domain – biochemical, small-molecule microarray, 635 nm fluorescence, primary screen (AID 1081); settings: higher = more signal;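 note: binding of the protein to compounds printed on small-molecule microarray slides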
[8] = FRG1 expression reporter modulators in myotubes – cell-based, C2C12 myotubes, firefly/Renilla luciferase, luminescence, FRG1 inhibition for FSHD, primary screen (AID 1084); settings: FRG1 promoter luciferase, higher = more signal, called active from +8 up or from −8 down
[9] = small molecules captured by biotinylated probe aFST – biochemical, small-molecule microarray, fluorescence 635/667, stem cell growth factor project, primary screen (AID 1086); settings: higher = more signal;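 note: score merges 667 nm fluorescence with signal-to-noise of each printed compound spot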
[10] = binders of probe aHhip on microarray, primary screen, stem cell growth factor project, biochemical, small-molecule microarray, fluorescence 635/667 (AID 1087); settings: higher = more signal;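 note: score merges spot fluorescence at 667nm with spot signal to noise ratio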
[11] = system: PRMT1 (protein arginine N-methyltransferase 1); experiment: small molecules binding arginine methyltransferase PRMT1 – biochemical, small-molecule microarray, 635 nm fluorescence, primary screen (AID 1088); settings: higher = more signal;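 note: binding of Prmt1 protein to compounds spotted on small-molecule microarray slides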
[12] = growth effects on S. cerevisiae YJM789 – YJM789 clinical isolate, OD600, 24 h, basal, primary screen (AID 1089); settings: higher = more signal, called active from +8 up or from −8 down;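 note: growth of clinical yeast isolate S. cerevisiae YJM 789 seeded 1000 cells per well; test concentration not given here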
[13] = S. pombe growth modifiers, basal conditions – strain 972, OD600, 24 h, no modulator, primary screen (AID 1090);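 note: basal condition with compound alone and no growth modifier present; test concentration not given here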; settings: S. pombe 972 growth, higher = more signal, called active from +8 up or from −8 down
[14] = budding yeast growth modifiers under rapamycin – strain BY4716, OD600, 96 h, primary screen (AID 1091); note: test concentration not given here; settings: S. cerevisiae BY4716 + rapamycin, higher = more signal, called active from +8 up or from −8 down
[15] = biological target: Torsin-1A-interacting protein 2 (Homo sapiens) (UniProt Q8NFQ8); experiment: small molecules binding lysate-expressed LULL1 – cell lysate, human LULL1 lysate, 635/667 nm fluorescence, primary screen (AID 1092); settings: small-molecule microarray, hLULL1 lysate binding, 635 nm fluorescence; higher = more signal;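 note: probe is lysate of COS7 cells overexpressing human LULL1; score merges per-feature 667 nm fluorescence with signal-to-noise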
[16] = optical density change of DRC41 E. coli – strain DRC41, OD650, 24 h, E. coli filamentation project, primary screen (AID 1093);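 note: MC1000 strain lacking acrAB efflux and sulA so SOS filamentation is blocked; test concentration not given here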; settings: E. coli DRC41 growth, higher = more signal, called active from +8 up or from −8 down
[17] = probe aLefty2 binding to arrayed compounds – biochemical, biotinylated probe, 635/667 nm fluorescence, primary screen (AID 1094); settings: small-molecule microarray, higher = more signal;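 note: score merges spot fluorescence near 667 nm with spot signal-to-noise ratio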
[18] = system: Noggin (protein binding on small-molecule microarray); experiment: small molecules binding Noggin protein – biochemical, 635/667 nm fluorescence, primary screen (AID 1095); settings: 635 nm fluorescence, higher = more signal;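 note: score merges 667 nm feature fluorescence with signal to noise over triplicate slides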
[19] = biological target: Neurogenic locus notch homolog protein 3 (Homo sapiens) (UniProt Q9UM47); experiment: small molecules binding NOTCH3 protein – biochemical, 635/667 nm fluorescence, primary screen (AID 1096); settings: small-molecule microarray, 635 nm fluorescence, higher = more signal
[20] = probe aEGFR binding to arrayed compounds – biochemical, biotinylated probe, 635/667 nm fluorescence, primary screen (AID 1097); settings: small-molecule microarray, higher = more signal;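 note: probe is a biotinylated anti-EGFR antibody binding compounds printed on slides; score combines fluorescence near 667 nm and signal to noise of each spot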

Chain of Pro-neuregulin-1, membrane-bound isoform (Homo sapiens) (Q02297 whole entry, looked up, the tested form may be a part, canonical isoform): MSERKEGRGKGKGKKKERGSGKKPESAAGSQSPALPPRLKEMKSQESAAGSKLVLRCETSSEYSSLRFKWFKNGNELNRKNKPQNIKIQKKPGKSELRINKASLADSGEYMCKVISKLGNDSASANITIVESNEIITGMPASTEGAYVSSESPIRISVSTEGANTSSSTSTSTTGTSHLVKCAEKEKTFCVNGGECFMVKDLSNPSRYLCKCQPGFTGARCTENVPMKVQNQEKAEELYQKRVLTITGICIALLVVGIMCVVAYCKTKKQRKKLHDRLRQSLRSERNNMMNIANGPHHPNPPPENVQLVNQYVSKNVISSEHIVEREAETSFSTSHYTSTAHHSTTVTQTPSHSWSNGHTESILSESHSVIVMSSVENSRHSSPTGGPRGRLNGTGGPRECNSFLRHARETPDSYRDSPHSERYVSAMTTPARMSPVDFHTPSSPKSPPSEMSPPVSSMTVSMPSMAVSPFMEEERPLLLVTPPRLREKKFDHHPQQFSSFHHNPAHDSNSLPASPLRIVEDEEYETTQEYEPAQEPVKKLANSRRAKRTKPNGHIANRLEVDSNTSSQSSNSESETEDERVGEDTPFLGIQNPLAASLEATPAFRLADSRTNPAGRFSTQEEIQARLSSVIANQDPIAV
Chain of Neurogenic locus notch homolog protein 3 (Homo sapiens) (Q9UM47 whole entry, looked up): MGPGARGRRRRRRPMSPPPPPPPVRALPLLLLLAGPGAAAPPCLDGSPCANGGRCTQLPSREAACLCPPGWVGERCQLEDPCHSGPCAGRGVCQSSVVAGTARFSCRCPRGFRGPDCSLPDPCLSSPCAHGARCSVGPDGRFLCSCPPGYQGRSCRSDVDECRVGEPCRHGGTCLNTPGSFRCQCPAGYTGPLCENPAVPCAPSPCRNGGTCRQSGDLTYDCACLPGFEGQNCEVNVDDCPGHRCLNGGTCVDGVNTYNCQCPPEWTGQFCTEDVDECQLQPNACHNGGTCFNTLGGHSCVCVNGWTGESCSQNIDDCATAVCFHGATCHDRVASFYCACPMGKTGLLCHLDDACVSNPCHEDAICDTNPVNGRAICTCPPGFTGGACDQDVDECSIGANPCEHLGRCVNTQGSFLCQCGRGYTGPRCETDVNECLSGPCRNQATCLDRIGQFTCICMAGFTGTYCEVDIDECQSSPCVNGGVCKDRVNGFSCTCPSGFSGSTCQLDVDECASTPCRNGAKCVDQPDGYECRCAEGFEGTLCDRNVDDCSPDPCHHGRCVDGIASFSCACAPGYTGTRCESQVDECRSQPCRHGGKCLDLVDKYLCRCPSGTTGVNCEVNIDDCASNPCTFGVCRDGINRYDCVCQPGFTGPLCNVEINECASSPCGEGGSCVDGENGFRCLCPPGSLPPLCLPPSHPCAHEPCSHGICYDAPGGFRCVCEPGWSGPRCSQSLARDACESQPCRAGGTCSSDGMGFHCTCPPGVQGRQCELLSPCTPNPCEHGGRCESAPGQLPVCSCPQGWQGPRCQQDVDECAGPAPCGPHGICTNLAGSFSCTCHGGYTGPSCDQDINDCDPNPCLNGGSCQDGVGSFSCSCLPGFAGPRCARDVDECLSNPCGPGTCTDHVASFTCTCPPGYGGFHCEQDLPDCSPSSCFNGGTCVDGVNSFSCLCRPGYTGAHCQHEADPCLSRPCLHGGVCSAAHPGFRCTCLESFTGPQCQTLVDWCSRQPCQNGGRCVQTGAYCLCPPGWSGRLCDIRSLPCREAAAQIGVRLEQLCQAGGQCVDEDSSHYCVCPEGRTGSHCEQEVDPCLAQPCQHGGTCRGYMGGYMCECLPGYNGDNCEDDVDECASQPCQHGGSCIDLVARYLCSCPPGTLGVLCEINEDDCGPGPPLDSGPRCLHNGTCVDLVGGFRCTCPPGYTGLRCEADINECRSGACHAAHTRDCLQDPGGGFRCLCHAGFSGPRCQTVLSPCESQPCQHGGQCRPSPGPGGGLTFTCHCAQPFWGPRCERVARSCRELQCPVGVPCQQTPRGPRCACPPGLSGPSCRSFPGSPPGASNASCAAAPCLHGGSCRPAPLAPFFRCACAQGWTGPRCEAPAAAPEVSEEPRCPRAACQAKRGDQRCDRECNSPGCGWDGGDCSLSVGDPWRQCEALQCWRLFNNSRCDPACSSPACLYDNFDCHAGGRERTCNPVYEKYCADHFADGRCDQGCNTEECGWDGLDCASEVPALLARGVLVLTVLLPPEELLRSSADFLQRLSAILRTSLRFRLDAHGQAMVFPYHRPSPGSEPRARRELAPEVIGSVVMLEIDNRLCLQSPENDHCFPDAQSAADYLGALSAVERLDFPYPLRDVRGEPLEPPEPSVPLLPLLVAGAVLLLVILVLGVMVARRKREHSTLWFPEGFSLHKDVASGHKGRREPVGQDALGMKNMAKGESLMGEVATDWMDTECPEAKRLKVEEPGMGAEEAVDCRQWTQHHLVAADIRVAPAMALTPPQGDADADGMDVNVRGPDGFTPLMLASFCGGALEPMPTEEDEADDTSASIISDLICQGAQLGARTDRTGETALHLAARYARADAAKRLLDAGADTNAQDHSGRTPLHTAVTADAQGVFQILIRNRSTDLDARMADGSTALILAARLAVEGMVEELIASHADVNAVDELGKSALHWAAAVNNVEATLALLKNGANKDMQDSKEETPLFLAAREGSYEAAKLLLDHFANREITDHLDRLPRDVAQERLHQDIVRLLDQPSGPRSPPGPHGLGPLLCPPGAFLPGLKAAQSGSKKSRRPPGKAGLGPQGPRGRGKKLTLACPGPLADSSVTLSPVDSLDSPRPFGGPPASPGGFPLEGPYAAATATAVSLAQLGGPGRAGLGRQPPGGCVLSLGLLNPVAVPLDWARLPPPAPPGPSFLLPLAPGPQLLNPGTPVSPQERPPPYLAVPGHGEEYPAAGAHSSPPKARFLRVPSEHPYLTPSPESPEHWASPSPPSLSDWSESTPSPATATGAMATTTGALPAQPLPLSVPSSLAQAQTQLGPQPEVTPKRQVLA
Chain of Torsin-1A-interacting protein 2 (Homo sapiens) (Q8NFQ8 whole entry, looked up): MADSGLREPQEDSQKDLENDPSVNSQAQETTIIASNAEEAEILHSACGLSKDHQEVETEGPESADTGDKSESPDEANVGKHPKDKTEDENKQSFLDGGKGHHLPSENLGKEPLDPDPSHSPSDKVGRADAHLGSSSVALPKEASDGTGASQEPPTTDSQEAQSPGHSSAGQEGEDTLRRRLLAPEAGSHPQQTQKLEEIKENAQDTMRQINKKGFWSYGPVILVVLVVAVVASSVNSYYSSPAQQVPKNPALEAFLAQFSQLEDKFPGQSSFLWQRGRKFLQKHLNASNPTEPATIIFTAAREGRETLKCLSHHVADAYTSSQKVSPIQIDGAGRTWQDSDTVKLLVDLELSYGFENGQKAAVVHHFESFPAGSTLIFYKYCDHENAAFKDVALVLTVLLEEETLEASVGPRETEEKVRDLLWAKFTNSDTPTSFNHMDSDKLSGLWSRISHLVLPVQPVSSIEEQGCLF

SMILES | composite z-score [1] | composite z-score [2] | composite z-score [3] | composite z-score [4] | composite z-score [5] | composite z-score [6] | composite z-score [7] | z-score [8] | composite z-score [9] | composite z-score [10] | composite z-score [11] | z-score [12] | z-score [13] | z-score [14] | composite z-score [15] | z-score [16] | composite z-score [17] | composite z-score [18] | composite z-score [19] | composite z-score [20]
CC(C)N1CC=CC23O[C@@H]4C=CCCOC(=O)C4[C@H]2C(=O)N(CCO)[C@@H]3C1=O (stereo not given in full) | 0.108 | 2.11 | -0.177 | -0.351 | -0.537 | -0.637 | 0.606 | -0.286 (inactive) | -0.398 | -0.0939 | 0.291 | -0.631 (inactive) | -0.349 (inactive) | -1.2 (inactive) | -0.805 | 2.99 (inactive) | -0.145 | -0.736 | -0.362 | -0.203
CC(C)C(O)C1C=CC2C(=O)N(C)C(=O)C2N1N(c1ccccc1)c1ccccc1 (stereo not given) | 0.626 | -0.312 | -0.0613 | -0.577 | 0.461 | 0.371 | -0.142 | -0.165 (inactive) | 0.272 | 0.0139 | -2.15 | 1.01 (inactive) | 1.55 (inactive) | 1.5 (inactive) | 2.17 | -0.573 (inactive) | 0.0443 | -0.306 | -0.853 | 0.102
CCCc1cccc(=O)o1 | -0.218 | -0.001 | -0.112 | 0.191 | 0.168 | 0.785 | 1.24 | 0.273 (inactive) | -0.278 | 0.155 | 0.804 | -0.91 (inactive) | 0.641 (inactive) | -0.467 (inactive) | 1.17 | -0.454 (inactive) | -0.0475 | 0.614 | 0.363 | 0.0276
CCOC(=O)C1=C[C@@H](c2ccccc2)N(S(=O)(=O)c2ccc(C)cc2)[C@H]1c1cccc(Cl)c1 | 0.266 | 1.81 | 0.085 | 0.885 | 1.58 | 1.34 | 0.991 | -2.98 (inactive) | 1.02 | -0.0919 | 1.57 | 0.962 (inactive) | 1.71 (inactive) | 2.24 (inactive) | 2.67 | -0.913 (inactive) | 0.268 | 0.688 | 1.07 | 0.143
Cc1ccc(S[C@]2(C(=O)O)CC(=O)N(Cc3ccccc3Cl)[C@@H]2c2ccc(CO)cc2)cc1 | 0.96 | -0.614 | -0.113 | 0.449 | -0.72 | 0.103 | -0.408 | -0.917 (inactive) | -0.172 | -0.0994 | -0.164 | -0.0285 (inactive) | -1.31 (inactive) | 0.644 (inactive) | 2.95 | -0.0647 (inactive) | 0.0069 | -1.46 | -0.944 | -0.119
[N-]=[N+]=Nc1ccccc1C[C@@]1(C(=O)O)N=C(c2ccc(OCCCO)cc2)O[C@@H]1c1ccccc1 | 0.0693 | -0.518 | 0.0248 | 0.303 | 1.35 | 1.75 | 1.24 | 0.835 (inactive) | 0.827 | -0.0765 | 0.616 | -0.0525 (inactive) | -0.85 (inactive) | -1.45 (inactive) | 3.43 | -0.0393 (inactive) | 0.0917 | -0.272 | 0.697 | -0.0952
CC(C)C[C@@H]1NC(=O)[C@H]2C[C@@H](C(=O)NCCCCCC[N+](C)(C)C)[C@@H](c3cccc(OCCO)c3)N2C1=O | -0.183 | 0.121 | -0.152 | -0.214 | -0.356 | -0.0252 | 1.34 | 4.18 (inactive) | -0.601 | -0.134 | 1.13 | -1.15 (inactive) | -0.455 (inactive) | -0.794 (inactive) | 2.49 | 0.319 (inactive) | -0.166 | 1.47 | 1.07 | 0.038
C[C@H]1C2=C3C(CC[C@H]4C(OCc5ccc(F)cc5C(F)(F)F)OC[C@](C)([C@@H]34)N(C(=O)OC(C)(C)C)C2)C(CO)C1CO (stereo not given in full) | 0.0721 | -0.249 | 0.0506 | -0.0807 | 1.57 | 1.76 | 0.572 | 0.133 (inactive) | 1.72 | 0.2 | 0.889 | 0.24 (inactive) | -3.71 (inactive) | 0.0345 (inactive) | 3.04 | -1.5 (inactive) | 0.606 | -0.904 | 1.05 | 0.0149
COc1ccc(C(O)C2C=CC3C(=O)N(Cc4ccccc4)C(=O)C3N2n2cnnc2)c2ccccc12 (stereo not given) | 0.487 | 1.07 | -0.0876 | -0.522 | -0.782 | 1.81 | 1.32 | 0.422 (inactive) | 0.623 | -0.162 | 1.17 | -0.346 (inactive) | 0.0768 (inactive) | -0.282 (inactive) | 2.81 | -0.671 (inactive) | -0.238 | -0.641 | 0.556 | -0.175
O=C1O[C@@H](c2ccccc2)[C@@H](c2ccccc2)N2[C@@H](c3ccc(O)cc3)[C@]3(C(=O)Nc4ccc(C#CCCO)cc43)[C@@H](C(=O)NC[C@H](O)c3ccccc3)[C@H]12 | 0.239 | 0.762 | -0.206 | -0.812 | -0.724 | 0.381 | 1 | -0.233 (inactive) | -0.0873 | -0.134 | 0.581 | 0.235 (inactive) | -0.137 (inactive) | 0.914 (inactive) | 2.9 | 0.231 (inactive) | -0.112 | 1.11 | -0.494 | -0.202

Source: PubChem BioAssay
